Results from PubChem BioAssay (NCI).
This is part of a sample that, as a whole, favours compounds with a hit. Of some 83,000 tested, about 20% had one in any assay.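 96-well plates, one dose, 48 hours. Percent growth reported; active if below 10.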 Unmarked numbers belong to inactive results. Active and inactive are the calls of the source.

What was measured:
Experiment in all cases: NCI-60 one-dose screen, 48 h (100 = growth as untreated, 0 = no growth, -100 = all killed)
Conditions in all cases: 10 µM unless noted
DU-145 prostate = test system: DU-145 prostate
K-562 leukemia = test system: K-562 leukemia
MALME-3M melanoma = test system: MALME-3M melanoma
MDA-MB-231 breast = test system: MDA-MB-231 breast
RXF 393 renal = test system: RXF 393 renal
SF-268 CNS = test system: SF-268 CNS
SF-295 CNS = test system: SF-295 CNS
SF-539 CNS = test system: SF-539 CNS
UACC-257 melanoma = test system: UACC-257 melanoma
M14 melanoma = test system: M14 melanoma
HCT-15 colon = test system: HCT-15 colon
HT29 colon = test system: HT29 colon
SNB-75 CNS = test system: SNB-75 CNS
SNB-19 CNS = test system: SNB-19 CNS
PC-3 prostate = test system: PC-3 prostate
SK-MEL-5 melanoma = test system: SK-MEL-5 melanoma
UACC-62 melanoma = test system: UACC-62 melanoma
LOX IMVI melanoma = test system: LOX IMVI melanoma
SK-MEL-28 melanoma = test system: SK-MEL-28 melanoma
U251 CNS = test system: U251 CNS

Structure (SMILES)	growth (DU-145 prostate)	growth (K-562 leukemia)	growth (MALME-3M melanoma)	growth (MDA-MB-231 breast)	growth (RXF 393 renal)	growth (SF-268 CNS)	growth (SF-295 CNS)	growth (SF-539 CNS)	growth (UACC-257 melanoma)	growth (M14 melanoma)	growth (HCT-15 colon)	growth (HT29 colon)	growth (SNB-75 CNS)	growth (SNB-19 CNS)	growth (PC-3 prostate)	growth (SK-MEL-5 melanoma)	growth (UACC-62 melanoma)	growth (LOX IMVI melanoma)	growth (SK-MEL-28 melanoma)	growth (U251 CNS) [%]
COc1ccc(C(=O)Nc2cccc(-c3cc(=O)c4c(OC)c(OC)c(OC)cc4o3)c2)cc1	56.5%	20.6%	53.4%	57.2%	53.6%	58.4%	59.6%	66.3%	105%	68%	45.2%	46.7%	67.6%	64.6%	31.9%	50.2%	55.4%	41.9%	69%	
O=c1c2ccccc2n2cnc3ccc(Cl)c1c32	62.8%	97.2%	90.7%	90.7%	69.8%	86.9%	85.9%	88.4%	95.7%	83.9%	66.4%	73.4%	100%	83.8%	85.2%	77%	64.6%	62.8%	92.2%	
Nc1cc(C(=O)NC[C@H]2CN(c3ccc(N4CCC(C(=O)O)CC4)cc3)C(=O)O2)ccc1Cl	109%	92.1%	94%	94.2%	112%	98.4%	103%	93.7%	98.8%	98.2%	102%	104%	84.8%	98.7%	101%	103%	95.8%	97%	109%	
Cc1ccc(-c2nc(N3CCCNCC3)c3oc(-c4ccccc4)nc3n2)cc1	-15.2% (active)	-63.6% (active)	-92.4% (active)	-91.7% (active)	-74.3% (active)	-42.9% (active)	-89.6% (active)	-91.4% (active)	-82.2% (active)	-94.7% (active)	-85.1% (active)	-82.8% (active)	-67.3% (active)	8.75% (active)	-88.7% (active)	-93.4% (active)	-91.8% (active)	-91.6% (active)	-93.4% (active)	
O=C(Nc1nc2ccccc2s1)c1ccc(F)cc1	108%	90%	96.2%	95.5%	107%	114%	103%	102%	108%	110%	85.5%	108%	96.7%	126%	96.6%	91.3%	89.5%	101%	114%	
CC(C)(Sc1cc(C(C)(C)C)c(OC(=O)CCCC(=O)O)c(C(C)(C)C)c1)Sc1cc(C(C)(C)C)c(OC(=O)CCCC(=O)O)c(C(C)(C)C)c1	51.4%	35.1%	46.2%	57.8%	37.6%	28.6%	33.7%	6.97% (active)	46.7%	45.5%	7.28% (active)	26.9%	68%	29.6%	36.2%	-3.74% (active)		27.1%	24.9%	14.4
O=C(Nc1cccc(Cl)c1)Nc1cccc(Cn2c(=O)[nH]c3ccc(Oc4ncccn4)cc3c2=O)c1	37.3%	26.3%	58.9%	53.4%	67.5%	30.8%	36.2%	62.8%	23.7%	53%	80.6%	38.8%	57.8%	55.6%	36.5%	25.5%	49.3%	49.7%	59.1%	
COc1cc2ncnc(Nc3ccc(S(=O)(=O)Nc4cc(C)on4)cc3)c2cc1OCCCN1CCN(c2ccc(F)cc2)CC1	112%	89.8%	99.3%	89.6%	105%	97.9%	102%	96.4%	106%	108%	110%	112%	85.4%	97.3%	101%	103%	91%	89.8%	107%	
COc1cc2c(cc1OC)C(C)N(S(N)(=O)=O)CC2 (centres undefined)	105%	103%	105%	101%	113%	96.2%	104%	97.7%	100%	91.8%	102%	99.8%	87.6%	97.6%	89%	105%	95.4%	102%	106%	
CC(=O)Oc1ccc(C)cc1C	110%	101%	104%	104%	114%	104%	106%	99%	106%	103%	100%	105%	70.3%	103%	97%	108%	105%	97.1%	107%	
COc1c(C(=O)Nc2ccc(C)c(Br)c2)ccc2ccccc12	96.8%	41.9%	84.4%	104%	81.1%	96.5%	90.6%	92.2%	98.3%	81.1%	61.2%	78.5%	88.4%	95.3%	87.7%	98.3%	71.6%	95.1%	93.3%	
CCC(=C(c1ccc(OCCN2CCCCC2)cc1)c1ccc(OCCN2CCCCC2)cc1)c1ccc(Cl)cc1	-89.8% (active)	-37% (active)	-83.4% (active)	-90.1% (active)	-81.4% (active)	-72.1% (active)	-89.7% (active)	-97.3% (active)	-76.9% (active)	-83.1% (active)	-84.9% (active)	-74.6% (active)	-96.4% (active)	-94.5% (active)	-81.2% (active)	-96.8% (active)	-89.7% (active)	-84.8% (active)	-97% (active)	
COc1ccc(OC)c(/C=N/Nc2ncnc3c2c(C)nn3C)c1	108%	93.2%	119%	81%	96.9%	87.1%	99.7%	105%	112%	101%	100%	88.3%	104%	98.3%	99.6%	98%	93.5%	99.5%	98.8%	
COc1ccc(/C=N/C2=C(C#N)C(c3ccccc3)c3ccc4ccccc4c3O2)cc1 (centres undefined)	25.6%	12.2%	43.6%	18.7%	26%	46.5%	9% (active)	-8.29% (active)	48.4%	2.72% (active)	15.8%	6.29% (active)	15.5%	24.6%	8.18% (active)	16.3%		29.5%	41.4%	18.5
c1csc(-c2ccc(CNc3c4ccccc4nc4ccccc34)cc2)c1	61.7%	-39.9% (active)	-82% (active)	38.3%	-14.3% (active)	62.9%	15.8%	12.5%	-37.4% (active)	-74.4% (active)	-66.2% (active)	-46.8% (active)	36.1%	46.2%	24%	-90.7% (active)	64.5%	-90.7% (active)	-86% (active)	
CN(C)CC(C)(C)C(=O)/C=C/c1ccccc1	-46.5% [25 µM] (active)	1.32% [25 µM] (active)	-69.5% [25 µM] (active)	-10.9% [25 µM] (active)	-77.2% [25 µM] (active)	1.85% [25 µM] (active)	7.02% [25 µM] (active)	-77.2% [25 µM] (active)	-43.5% [25 µM] (active)	-50.4% [25 µM] (active)	-47.6% [25 µM] (active)	-16.7% [25 µM] (active)	-13.7% [25 µM] (active)	-1% [25 µM] (active)	-34.4% [25 µM] (active)	-86.8% [25 µM] (active)	-73.6% [25 µM] (active)	-84.8% [25 µM] (active)	-61.6% [25 µM] (active)	
